Many of the other results were omitted from the sample, so hits are more common in it than they were.
Shiga toxin inh = Shiga toxin inhibition; Vero cells, Shiga toxin protein synthesis inhibition reporter; inhibition, % at 38.7 µM; actives 9.2% (n = 290,000); AID 2315; in the data active means inhibition mostly above about 28%, no sharp cut-off; inactive means mostly below about 43%; further: 0% is about no effect
AmpC detergent = AmpC beta-lactamase inhibition with detergent present; Potency, µM (highest dose often 114 µM), for the others: top-dose activity change, negative = inhibition, hits mostly inhibitors; P00811; AID 485294; actives 0.041% (n = 370,000); AmpC hydrolysis of nitrocefin, absorbance 480 nm, 0.01% Triton;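 further: potency means the concentration at half of the fitted maximal effect; 0% = no-compound wells and -100% = no-enzyme wells; nearly all actives have a fitted effect of over 25% in size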
Target sequence (P00811 whole entry, looked up): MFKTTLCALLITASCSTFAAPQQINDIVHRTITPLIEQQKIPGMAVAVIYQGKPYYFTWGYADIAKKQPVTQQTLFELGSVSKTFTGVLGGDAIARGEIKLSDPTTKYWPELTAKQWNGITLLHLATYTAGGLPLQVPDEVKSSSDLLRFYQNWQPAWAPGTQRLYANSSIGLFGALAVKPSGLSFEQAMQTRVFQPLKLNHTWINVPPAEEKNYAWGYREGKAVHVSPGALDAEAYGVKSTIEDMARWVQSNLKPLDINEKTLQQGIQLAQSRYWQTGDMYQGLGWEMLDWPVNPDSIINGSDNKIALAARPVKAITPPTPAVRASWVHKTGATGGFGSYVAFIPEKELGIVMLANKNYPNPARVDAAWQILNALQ
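AmpC (5.3 nM in the dispensed reagent) in 20 mM phosphate pH 7.0 with 0.01% (detergent screen) or 0.0001% Triton X-100 was preincubated with compounds for 15 min at room temperature. Nitrocefin was then added from an 800 uM solution, and hydrolysis was followed at 480 nm.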
NS1 function inh = inhibitors of influenza NS1 protein function | Potency, µM (top dose mostly 46.1 µM), inactives show at the highest dose activity, positive = more growth | actives 0.4% (n = 270,000); calls by dose curve; further: potency means the concentration at half of the fitted maximal effect; actives are rising curves; nearly all actives have a fitted effect of over 50% in size
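A cell-based growth assay was used: compounds that relieve NS1-induced slow growth of budding yeast raise OD600. Assay medium was yeast nitrogen base with ammonium sulphate and -URA supplement, pH 6.0, with 2% galactose.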
Cycloheximide cs = counter-screen hit for Shiga toxin inhibitors, cycloheximide | cell reporter, cycloheximide protein synthesis inhibition counterscreen | max response, % | actives 12% (n = 300,000) | AID 2314; in the data active means max response mostly above about 13%, no sharp cut-off; inactive means mostly below about 14%; further: read at 38.3 µM for the half of the compounds with a filed dose; 0% is about no effect
AmpC no deterg = blocks E. coli AmpC beta-lactamase in detergent-free assay; AmpC nitrocefin hydrolysis, absorbance 480 nm, 0.0001% Triton; Potency, µM (top dose mostly 57.1 µM), for inactives: at the highest dose activity change, negative = inhibition, usual class: inhibitors; actives 0.52% (n = 330,000);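 further: potency means the concentration at half of the fitted maximal effect; plate controls were no compound for no effect and no enzyme for full effect; nearly all actives have a fitted effect of over 20% in size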
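AmpC (5.3 nM in the dispensed reagent) in 20 mM phosphate pH 7.0 with 0.01% (detergent screen) or 0.0001% Triton X-100 was preincubated with compounds for 15 min at room temperature. Nitrocefin was then added from an 800 uM solution, and hydrolysis was followed at 480 nm.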
Numbers without * were called inactive; u = inconclusive; x = no result shown; ! = not active in a repeat; [ ] = another dose, or the depositor's remark. Unless noted, the call rests on the fitted dose curve; in most records, active means well fitted curve in the direction sought with a large enough effect; inconclusive means small, poorly fitted or top-dose-only effect, or another doubt; inactive means no such curve, though single readings can be large; an effect the other way counts as inactive or inconclusive.

SMILES	Shiga toxin inh	AmpC detergent	NS1 function inh	Cycloheximide cs	AmpC no deterg
COc1cccc(/C=C/c2onc(C)c2S(=O)(=O)N2CCC(C(=O)N3CCCCC3)CC2)c1	x	-6%	x	x	x
COc1ccc2c(c1)C(=O)[C@@H](O)[C@H](c1ccc(OC)c(Br)c1)O2	43*	-3%	12%	18*	-17%
CC[C@@]1(O)C(=O)OCc2c1cc1n(c2=O)Cc2cc3c(N)cccc3nc2-1	-7	1%	2%	-2	-19%
CC1Sc2ccc(C(=O)O)cc2NC1=O (stereo not drawn)	30	-1%	8%	7	11%
CC(C)n1cnnc1SCC(=O)NC(=O)c1ccccc1	x	u	x	x	-14%
O=C(c1ccc(Cl)cc1)N1CCC(c2ccncc2)CC1	x	3%	x	x	x
COc1ccc(CNC(=O)c2ccc(-c3nc(CSc4ccccc4)c(C)o3)cc2)c(OC)c1	x	20%	x	x	x
O=C(Nc1ccc([N+](=O)[O-])cn1)C1CC2CCC1C2 (stereo not drawn)	17*	u	-17%	13	-24%
Cc1cccc(C[C@H](C(=O)O)N2C(=O)c3ccc(C(=O)O)cc3C2=O)c1	2	u	x	-2	-15%
CC(C)Cn1c(/C=N/Nc2nc3ccccc3[nH]2)nc2ccccc21	12	-13%	-22%	7	-45%
FC(F)(F)c1ccc(NC2=NCCCS2)cc1	43*	u	-3%	30*	-23%
CCCCC(=O)OCC(=O)c1[nH]c(C)c(C(=O)OCC)c1C	84*	0%	0%	31*	18%
COc1ccc(-c2cnc(C)o2)cc1S(=O)(=O)Nc1ccc(F)cc1F	x	8%	x	x	x
O=C(O)C1CC(CCCP(=O)(O)O)CCN1 (stereo not drawn)	2	x	x	9	x
O=C(NC(=S)Nc1ccccc1)c1cccs1	81*	4%	15%	60*	-18%
Cc1ccc(Cl)cc1NC(=O)C(C)n1nc(-c2ccccc2)ccc1=O (stereo not drawn)	x	0%	x	x	x
CCOc1ccc(S(=O)(=O)Nc2nc3ccccc3nc2Nc2ccc(N3CCOCC3)cc2)cc1	4	-4%	11%	13*	38%
CCc1nc(Nc2cccc(F)c2)c2oc3ccccc3c2n1	11	1%	-8%	1	-21%
O=C(NCc1ccccc1)c1ccc(-c2ccccc2C(F)(F)F)o1	11	-6%	-25%	37*!	-6%
Cc1cccc(NS(=O)(=O)c2ccc3c(c2)C(C)(C)C(=O)N3C)c1	x	3%	x	x	x
COc1ccc(C(=O)c2c[nH]c(C(=O)NCC3CCCO3)c2)cc1 (stereo not drawn)	28	-12%	5%	21*	-4%
CC(C)c1ccc(NC(=O)CCS(=O)(=O)c2ccc3c(c2)CC(=O)N3C)cc1	x	2%	x	x	x
Cc1cc(N2CCN(C)CC2)nc2ccc(NC(=O)c3ccc4c(c3)OCO4)cc12	38	6%	1%	20*	123%
O=C(c1ccc(N2CCCCC2)c([N+](=O)[O-])c1)N(c1ccccn1)c1ccccn1	51	6%	x	32	77%
COc1ccc(NN=Nc2ccc([N+](=O)[O-])cc2)cc1	27	u	-6%	32*	-35%
SMILES	Shiga toxin inh	AmpC detergent	NS1 function inh	Cycloheximide cs	AmpC no deterg
O=S(=O)(Nc1cccc2ncccc12)c1cccs1	6	-3%	-74%	29*	-28%
O=C(Nc1ccc(COc2ccccc2)cc1)Oc1ccccc1N1CCOCC1	22	8%	-1%	17*	-9%
CCOc1ccc(-c2nonc2NC(=O)c2ccco2)cc1OCC	36*	-5%	5%	18	-17%
O=C(CCCSc1nnc(SCCCC(=O)c2ccc(F)cc2)s1)c1ccc(F)cc1	-19	-4%	13%	5	-3%
CCOC(=O)/C=C/C(=O)Nc1ccc(S(=O)(=O)N2CCc3ccccc32)cc1	1	-11%	-9%	-4	16µM*
O=c1c2c(nc3cc(-c4ccc(F)cc4)[nH]n13)CCCC2	74*	2%	5%	39*	-23%
O=C(Nc1cccc2nsnc12)c1ccc2c(c1)OCO2	52*	u	-12%	17	-29%
CSc1oc(-c2ccccc2)nc1S(=O)(=O)c1ccc(F)cc1	-5	u	-9%	-3	-44%
O=C(NCCc1ccc(Cl)cc1)c1ccc(CS(=O)(=O)Cc2ccccc2F)o1	x	0%	x	x	x
CCOC(=O)c1c(N)sc(C(=O)OCCOC)c1C	59*	u	x	35*	-5%
COc1ccc(S(=O)(=O)N2CCC(C(=O)Nc3nccs3)CC2)cc1	101*	-1%	8%	42*	-1%
CSc1ccccc1NC(=O)c1cc(-c2ccc3c(c2)OCO3)on1	61*	-8%	5%	8	-11%
COc1ccc(-n2nc(C(=O)NCC(=O)NCc3cccc(F)c3)c3ccccc3c2=O)cc1Cl	1	-8%	3%	-1	-12%
COc1ccccc1C1NC(=O)NC(C)=C1C(=O)OC1CCC(C)CC1 (stereo not drawn)	6	2%	17%	-3	-19%
COC(=O)c1sc(NC(=O)C(C)C)c(C(=O)OC)c1C	16	14%	-10%	40*	1%
O=C(NCC(c1ccc2c(c1)OCO2)N1CCOCC1)C(=O)Nc1ccc(Cl)cc1 (stereo not drawn)	x	1%	x	x	x
CCSc1nc(-c2ccc(Cl)cc2)nc2c1Cc1c(CO)cnc(C)c1O2	x	11%	x	x	x
C[C@@H](N=C(N)N)C(=O)O	x	x	-3%	x	x
O=C(COc1ccc(F)cc1)Nc1nc2c(s1)CCCC2	70	-9%	-2%	38*	-31%
C#Cc1ccc([C@H]2C=C(C(=O)O)O[C@@H](OCc3ccc(CO)cc3)C2)cc1	-14	5%	5%	-3	-35%
CN(C)c1ccc(C(=O)NN2C(=O)c3ccccc3C2=O)cc1	43	0%	x	15*	-21%
Fc1ccc(/C=N/Nc2ncnc3nc[nH]c23)cc1F	99*	-1%	22%	73*	-1%
CCn1cc(Br)c(C(=O)Nc2ccc(Cl)cc2Cl)n1	55	-2%	-78%	25*	-29%
CCN(CC)CCCNc1nc(-n2nc(C)cc2C)nc2sc3c(c12)CC(C)(C)OC3	52	-5%	-4%	13*	107%
Cc1ccc(-n2nc(C(=O)Nc3ccc(Cl)cn3)c3c4ccccc4n(C)c3c2=O)cc1	x	-5%	x	x	x
SMILES	Shiga toxin inh	AmpC detergent	NS1 function inh	Cycloheximide cs	AmpC no deterg
COc1cc(/C=N/NC(=O)c2ccc3nc[nH]c3c2)cc(OC)c1OC	-7	-1%	1%	-3	-28%
O=C(CNc1cc(S(=O)(=O)N2CCCC2)ccc1OCC(F)(F)F)Nc1ccc(SC(F)F)cc1	53	15%	14%	21*	-22%
COc1cccc(C(=O)NCCCNC(=O)c2cccc(OC)c2)c1	x	-14%	5%	2	-9%
CC(=O)Nc1cccc(-c2nc3ccccc3s2)c1	98*	2%	-58%	36*	36%
Cc1cccc(Nc2nc(N)nc(-c3oc4ccccc4c3C)n2)c1	89*	-7%	4%	53*	41%
COc1ccc(/C=C/C(=O)Nc2cc(=O)n(C)c(=O)n2C)cc1	21	1%	-6%	31*	-4%
CC1(C)NC(=O)N(CCOCCOc2c(Cl)cc(Cl)cc2Cl)C1=O	-9	u	-8%	-5	54%
Cc1ccccc1-c1nc(-c2ccc(NC(=O)c3ccc4c(c3)OCO4)cc2)no1	81*	2%	-3%	38*	-9%
COC(=O)C1CCN(C(c2ccccc2Cl)c2sc3nc(-c4ccco4)nn3c2O)CC1 (stereo not drawn)	x	1%	x	x	x
